Screening results (PubChem BioAssay)
TDP43 rescue: rescues yeast growth from TDP-43 toxicity; TDP-43 expressing yeast growth rescue, BacTiter-Glo, 24 h; Potency, µM (top dose mostly 46.1 µM), usual class: activators; hit rate 1.8% among 410,000; also: nearly all actives have a fitted effect of over 50% in size
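Readout is BacTiter-Glo luminescence of cell growth, so inhibitors register as activators. TDP-43-expressing yeast at OD600=0.02 in galactose medium, after raffinose pregrowth to mid-log, were incubated with compound for 24 hr at 30 deg C.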
CCT chaperon mod: modulators of cytosolic chaperonin (CCT/TRiC) activity; purified chaperonin ATPase assay, HTRF ADP detection, 30 min; activity change, % (test concentration not listed), hits read low; hit rate 0.3% among 360,000; AID 651819; in the data active = activity change below about -30%
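TRiC at 40 or 20 nM final (batch-dependent) in 30 mM Tris pH 7.4, 100 mM KCl, 5 mM MgCl2, 1 mM DTT, with compound at single 76 uM and 10 uM ATP, 30 min at 37 deg C. ADP detected by HTRF Transcreener, 665/615 ratio.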
Apoferritin bind: binds horse apoferritin like a general anesthetic | P02791 | apoferritin/1-aminoanthracene competitive binding, fluorescence | Potency, µM (top dose mostly 77.5 µM), usual class: inhibitors | hit rate 0.074% among 350,000 | AID 485281; also: nearly all actives have a fitted effect of over 20% in size
Target sequence (P02791 2-175 limits assumed): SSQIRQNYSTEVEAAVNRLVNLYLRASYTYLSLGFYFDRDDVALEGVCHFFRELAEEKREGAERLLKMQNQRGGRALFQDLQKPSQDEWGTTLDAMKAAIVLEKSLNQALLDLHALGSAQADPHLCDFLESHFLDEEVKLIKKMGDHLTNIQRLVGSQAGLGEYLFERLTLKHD
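In PBS, apoferritin at 10 uM is loaded with 1-AMA from a 50% saturated solution. After 10 min of compound exposure at ambient temperature, reduced 535 nm fluorescence indicates probe displacement.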
pAkt inh: Akt phosphorylation inhibition; hit rate 0.32% among 360,000; Neuro2A IGF-stimulated pAkt S473 HTRF, 20 min; stronger effect = lower value; activity change, % for hits at 50 µM; AID 651550; in the data active = activity change below about -80%; inconclusive = mostly about -51% to -80%
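Single-point screen (50 µM final compound) in Neuro2A cells stimulated 20 min with 6 nM IGF at 37 deg C. After lysis, Ser473-phosphorylated Akt read by HTRF (ex 330 nm, em 615/665 nm) as the 665/615 ratio.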
aSyn yeast inh: rescues yeast growth from alpha-synuclein toxicity; Yeast expressing alpha-synuclein, growth rescue, BacTiter-Glo, 24 h; hit rate 0.14% among 370,000; Potency, µM (highest dose often 46.1 µM), actives largely listed as activators; also: nearly all actives have a fitted effect of over 65% in size
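Rescue of yeast growth: cells expressing toxic alpha-synuclein, induced in galactose at OD600 0.02, incubated with compound 24 h at 30 C. ATP luminescence quantified growth; inhibitors of toxicity appear as activators.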
Mito fusion act: blocks mitochondrial division or promotes mitochondrial fusion; hit rate 0.23% among 320,000; Potency, µM (highest dose often 46.1 µM), actives largely listed as activators; S. cerevisiae fusion-defective mutant growth rescue, CellTiterGlo 48 h; also: nearly all actives have a fitted effect of over 45% in size
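Read-out: ATP-based luminescence (CellTiterGlo, 10 min ambient) reporting growth of fusion-defective ts yeast after 48 hours at 37C on glycerol/ethanol YPEG medium in the presence of compound.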
Numbers stand for hits; - = inactive; ? = inconclusive; . = no result given; [ ] = dose if it differs, or a comment. Most compounds without a hit are left out; they make up all but 2.5% or so of the library. Unless noted, calls follow the shape of the dose curve; as a rule, active = well fitted curve in the direction sought with a large enough effect; inconclusive = small, poorly fitted or top-dose-only effect, or another doubt; inactive = no such curve, though single readings can be large; an effect the other way counts as inactive or inconclusive.

SMILES	TDP43 rescue	CCT chaperon mod	Apoferritin bind	pAkt inh	aSyn yeast inh	Mito fusion act
O=C(CCCCn1c(=O)c2ccccc2n(Cc2ccc(F)cc2)c1=O)NCc1ccco1	-	-	-	-99%	-	-
CCOC(=O)Cc1csc(NC(=O)COc2c(C)cccc2C)n1	-	-	-	-	-	-
O=C(O)c1ccc(-c2ccc3cc(C45CC6CC(CC(C6)C4)C5)c(O)cc3c2)cc1	.	.	-	.	.	.
CSCC[C@H](NC(=O)[C@H](CC(C)C)NC(=O)CNC(=O)[C@H](Cc1ccccc1)N(C)C(=O)[C@H](Cc1ccccc1)NC(=O)[C@H](CC(=O)O)NC(=O)[C@@H](N)CC(=O)O)C(N)=O	.	.	-	.	.	.
OC1(C(F)(F)F)CC(c2ccc3ccccc3c2)=NO1 (centres undefined)	3.2µM	-	-	-	-	-
C[C@@H](Nc1nc(Cl)nc2nc[nH]c12)c1ccccc1	.	.	.	.	-	.
COc1cc(C(=O)Nc2cccc(OCc3cc(=O)n4c(C)csc4n3)c2)cc(OC)c1OC	-	.	-	.	.	.
CCOC(=O)c1cc(-c2ccccc2)sc1NC(=O)C(C)(C)C	-	-31	-	-	-	-
CCn1c(/C=C/c2ccccc2)nc2ccccc2c1=O	35µM	-	-	-	-	-
CN1/C(=C\C(=O)c2cncc(Br)c2)C(C)(C)c2ccccc21	12.6µM	-	-	-	-	?
COc1ccccc1NC(=O)CSc1nc2n[nH]c(C)c2c(=N)n1-c1ccccc1Cl	-	-	-	-	-	22.4µM
Cc1cc(C)cc(Nc2ncc3c(n2)CC(c2ccco2)CC3=O)c1 (centres undefined)	16µM	-	-	-	-	-
Cc1ccc(C)c(NC(=O)/C(C#N)=C/c2ccc(C(C)C)cc2)c1	-	.	-	.	.	.
O=C(NC1CCCC1)c1ccccc1OCc1ccccc1	20µM	-	-	-	-	?
O=c1cc2c(nn1Cc1cccc([N+](=O)[O-])c1)-c1ccccc1CC2	28.2µM	-	?	-	-	-
CCc1nn2c(-c3ccccc3OC)ccnc2c1-c1ccccc1	-	.	-	.	.	.
Cc1ccc(C(=O)Nc2ccc3c(c2)N(C)C(=O)c2ccccc2S3)cc1	?	.	-	.	.	.
CC[C@H](C)[C@H](NC(=O)[C@@H](NC(=O)[C@@H](CC(=O)NO)Cc1ccccc1)[C@@H](C)CC)C(=O)O	.	.	-	.	.	.
COc1ccc(-c2[nH]c(-c3ccc4c(c3)OCO4)nc2-c2ccccc2)cc1	16µM	-	-	-	-	-
CC(=O)Nc1ccc(S[C@@H](CCN2CC[C@H](C(C)(C)C)CCC2=O)c2ccccc2)cc1	-	-36	.	-	-	-
COC(=O)c1ccc(-n2nnc(-c3nc(-c4ccc5c(c4)OCO5)no3)c2C)cc1	-	.	-	.	.	.
O=C(Nc1nc(-c2cccs2)c(C(=O)C(F)(F)F)s1)c1ccco1	14.1µM	-	-	-	-	-
CCc1cc(C(=O)OC)c(NC(=O)c2ccoc2C)s1	-	-45	-	-	-	-
Cc1cc2n(n1)C(c1ccccc1Cl)Nc1ccccc1-2 (centres undefined)	?	-	?	-	-	-
CC1(C(=O)NCc2ccc(Cl)cc2)CCN1C(=O)Cc1ccc(Cl)cc1Cl (centres undefined)	31.6µM	-	.	-	?	.
SMILES	TDP43 rescue	CCT chaperon mod	Apoferritin bind	pAkt inh	aSyn yeast inh	Mito fusion act
Cc1ccc(NC(=O)Cn2nc(-c3ccccc3Cl)ccc2=O)c(Br)c1	-	-	10µM	-	-	-
CCOC(=O)N1CCC(NC(=O)c2cc3c(-c4ccc(OC)c(OC)c4)nn(C)c3s2)CC1	-	-	-	-	-	-
Cc1ccc(C(C)C)c(OCCSc2nc3ccccc3n2CC(O)CO)c1 (centres undefined)	35µM	.	-	.	.	.
Cn1c(-c2c(N)n(C3CCCC3)c3nc4ccccc4nc23)nc2ccccc21	12.6µM	-	-	-	-	-
Cc1cc(C(=O)Nc2c(F)cc(F)cc2Br)cs1	12.6µM	-	-	-	-	-
O=C(CN1CCN(Cc2ccccc2Cl)CC1)N/N=C/c1ccco1	-	-	-	-	-	-
CC1(C)Cc2cccc(OCC(=O)Nc3ccccc3F)c2O1	?	-	.	-	?	-
O=C(c1ccco1)N1CCN(c2nc3ccccc3n3nnnc23)CC1	-	-	-	-	-	-
CCCC12CN3CC(CCC)(CN(C1)C3c1c(C)[nH]c(=O)[nH]c1=O)C2=O (centres undefined)	-	.	-	.	.	.
COc1ccc(-c2nc(C)ncc2N=Nc2ccccc2)cc1	?	-	-	-114%	-	-
O=C(CSc1nc2c([nH]c3ccccc32)c(=O)n1-c1ccccc1F)Nc1cccc(Cl)c1	-	.	-	.	.	.
Cc1ccc(/C=N/NS(=O)(=O)c2ccc([N+](=O)[O-])cc2)o1	-	-	-	-	-	-
Cc1cn(C(=O)c2ccccc2)c(=S)n1-c1ccc(Br)cc1	?	-	-	-	-	16µM
COc1ccc(C2N=C(Nc3nc4ccccc4o3)NC3=C2C(=O)CC(C)(C)C3)cc1 (centres undefined)	.	.	.	.	-	.
CCCOc1ccc(C2C(=O)N(C3CCCCCC3)CC(=O)N2C(C)C)cc1OC (centres undefined)	-	.	-	.	.	.
Cc1cc(C)c(C(=O)NC2CC(C)(C)Cc3c2cnn3-c2ccccc2)o1 (centres undefined)	16µM	-	?	-	-	-
Cc1c(C(=O)O)cnc2cc(-c3ccc(Cl)cc3)nn12	3.55µM	-	-	-	-	-
O=C(CCSc1nc2cc(Cl)ccc2o1)N1CCOCC1	-	-	-	-	-	-
CCOc1ccc(C2CC(=O)NC3=C2C(=O)CCC3)cc1Cl (centres undefined)	-	-	-	-107.0%	-	-
O=C(NCCc1csc(-c2ccc(F)cc2)n1)c1cccs1	11µM	.	-	.	.	.
Nc1ccccc1Nc1ccccc1	-	-	-	-	-	-
C[C@H]1C=CC(=O)C[C@H]1c1c(F)cccc1Cl	.	.	-	.	.	.
COc1cc2c(cc1OC)/C(=C/C(=O)c1ccccc1F)NCC2	-	-	-	-	-	-
CCCCc1ccc(S(=O)(=O)NC(=O)C2(C)CCN2C(=O)CCc2cccs2)cc1 (centres undefined)	35.5µM	-	.	-	-	.
COc1cc(OC)cc(-n2c(=O)c3ccccc3n(Cc3ccccc3C#N)c2=O)c1	-	.	-	.	.	.
COC(=O)C1=C(C)N(c2ccc(Cl)c(Cl)c2)C(=O)C1	13µM	-	-	-	-	-
O=C1CCC(c2ccccc2)=NN1	-[9.22 µM]	-	-	-	-	-
CCOc1cc(-c2nc(-c3ccc(-c4ccc(C)cc4)nc3OC)no2)cc(OCC)c1OCC	-	.	-	.	.	.
CCCCCCCCCCS(=O)(=O)N/N=C/c1ccc([N+](=O)[O-])cc1	-	-	20µM	-	-	-
